# gsp antag: qHTS for Antagonists of gsp, the Etiologic Mutation Responsible for Fibrous Dysplasia/McCune-Albright Syndrome: qHTS | actives 0.4% (n = 340,000) | Potency, µM (top dose mostly 76.9 µM), without a hit: at the top dose activity change, negative = inhibition, most hits filed as inhibitors | gsp-mutant cells, cAMP HTRF, 30 min; calls by dose curve; cell line not stated here;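 note: intracellular cAMP measured with PDE inhibitor Ro 20-1724 present during compound exposure; % is set by controls: 0 for no effect and ±100 for the full control effect; nearly all actives have a fitted effect of over 65% in size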
#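 Cells, 2000/well, grown 16–24 h in DMEM 10% FBS with 0.5 mg/ml G418, then compounds plus […] (300 uM addition stock), 30 min at 37C. cAMP read by HTRF (cAMP-d2 and anti-cAMP antibody-K in lysis buffer) after 30 min RT.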
# 12-LOX inh: Primary qHTS assay for inhibitors of human arachidonate 12S-lipoxygenase (ALOX12): Round 2. Polyunsaturated fatty acid lipoxygenase ALOX12 (Homo sapiens), P18054. purified 12hLO, xylenol orange hydroperoxide absorbance. Potency, µM (doses to about 108 µM), for inactives: at the highest dose activity change, negative = inhibition, usual class: inhibitors. actives 1.1% (n = 580,000). AID 1671190, 2021; note: % is set by controls: 0 for no effect and ±100 for the full control effect
# Target sequence (P18054 whole entry, looked up): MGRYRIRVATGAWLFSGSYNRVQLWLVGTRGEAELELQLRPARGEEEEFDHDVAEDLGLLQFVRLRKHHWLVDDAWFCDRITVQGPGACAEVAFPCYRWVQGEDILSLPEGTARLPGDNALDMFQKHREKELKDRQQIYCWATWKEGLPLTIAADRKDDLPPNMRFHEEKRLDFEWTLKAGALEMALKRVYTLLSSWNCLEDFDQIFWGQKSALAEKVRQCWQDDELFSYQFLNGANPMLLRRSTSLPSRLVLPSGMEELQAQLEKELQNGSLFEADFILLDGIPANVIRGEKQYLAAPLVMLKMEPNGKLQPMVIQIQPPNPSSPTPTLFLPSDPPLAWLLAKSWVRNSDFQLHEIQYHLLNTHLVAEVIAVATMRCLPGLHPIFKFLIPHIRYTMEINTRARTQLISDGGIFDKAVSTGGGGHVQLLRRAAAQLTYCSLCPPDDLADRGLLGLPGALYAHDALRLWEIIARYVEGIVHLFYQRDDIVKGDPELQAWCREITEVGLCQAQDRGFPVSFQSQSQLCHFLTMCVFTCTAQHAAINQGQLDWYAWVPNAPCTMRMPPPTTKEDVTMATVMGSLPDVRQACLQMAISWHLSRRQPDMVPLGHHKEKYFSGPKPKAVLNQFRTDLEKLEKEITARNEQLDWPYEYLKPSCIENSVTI
#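 Purified human 12hLO (150 nM final) in 25 mM Hepes, 0.01% Triton X-100, pH 7.0 was preincubated 15 min at room temperature with compound. Then 40 uM arachidonic acid was added, 30 min. Hydroperoxide was read by Fe-XO absorbance ratio 573/405 nm.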
# gsp agonist: qHTS for Agonist of gsp, the Etiologic Mutation Responsible for Fibrous Dysplasia/McCune-Albright Syndrome: qHTS. gsp mutant cells, cAMP HTRF, 30 min. Potency, µM (highest dose often 76.9 µM), inactives show at the top dose activation (cAMP increase), usual class: activators. actives 0.13% (n = 340,000); active = well fitted activation curve with a large enough effect; inconclusive = small, poorly fitted or top-dose-only effect, or another doubt; inactive = no such curve, though single readings can be large or run the other way; cell line not stated here;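 note: phosphodiesterase inhibitor Ro 20-1724 added with compounds to block cAMP breakdown; nearly all actives have a fitted effect of over 60% in size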
#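 Cells in DMEM/10% FBS with G418 were pretreated with compounds in DMSO plus […] (300 uM stock) for 30 min at 37C. cAMP was measured by HTRF (cAMP-d2 plus anti-cAMP antibody-K) after 30 min at room temperature.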
# Mito fusion yeast: qHTS Assay for Small Molecule Inhibitors of Mitochondrial Division or Activators of Mitochondrial Fusion | S. cerevisiae fusion-defective mutant growth rescue, CellTiterGlo 48 h | Potency, µM (titrated, usually from 46.1 µM), without a hit: at the highest dose growth rescue (activation), actives largely listed as activators | actives 0.23% (n = 320,000); note: % of control where 0% means no effect; nearly all actives have a fitted effect of over 45% in size
#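 Growth-rescue viability read-out: after 48 h at the non-permissive 37C in glycerol/ethanol YPEG, yeast mitochondrial fusion mutants are measured by CellTiterGlo luminescence; compounds (23 nl pinned per well) restoring growth score as division inhibitors or fusion activators.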
# FUS suppressor: qHTS for Suppressors of FUS Proteinopathy: Primary screen using FUS-linked yeast assay. S. cerevisiae FUS-expressing, growth rescue, OD600, 24 h. Potency, µM (titrated, usually from 76.6 µM), actives largely listed as activators. actives 0.24% (n = 390,000);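 note: plate controls were DMSO vehicle for no effect and reference control for full effect; nearly all actives have a fitted effect of over 55% in size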
#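 FUS-expressing yeast, raffinose-pregrown, induced in 2% galactose minimal medium at OD 0.005; compounds in a dilution series, 24hr at 30C. Growth restoration read as absorbance at 600 nm. CP55940 positive control, DMSO negative.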
# The depositor's hits bear a star; i = inactive; ? = inconclusive; / = not tested or not shown; [ ] = remark or other dose. Most compounds without a hit are left out; they make up all but 1.6% or so of the library. Unless noted, calls come from the whole dose curve; as a rule, active = well fitted curve in the direction sought with a large enough effect; inconclusive = small, poorly fitted or top-dose-only effect, or another doubt; inactive = no such curve, though single readings can be large; an effect the other way counts as inactive or inconclusive. Potency is the fitted concentration of half-maximal effect.
SMILES,gsp antag,12-LOX inh,gsp agonist,Mito fusion yeast,FUS suppressor
Cc1ccc(-c2ccc(/C=C/C(=O)c3ccccc3)o2)cc1,-1.1%,3.55µM*,-11.4%,0.2%,/
Cc1ccc2oc(C(=O)Nc3cccc(C(F)(F)F)c3)cc(=O)c2c1,/,1.2%,/,/,/
CC(C)(C)NC(=O)C12CC3CC(CC(Cl)(C3)C1)C2,5.6%,1.0%,-27.0%,5.3%,i
CCOCCCNC(=O)c1cn(C)c2ccc(S(=O)(=O)N(C)C3CCCCC3)cc2c1=O,/,/,/,0.4%,/
CCNC(=S)N1CCN(c2nc(-c3cccc(OC)c3)cs2)CC1,31.6µM*,4.8%,19.6%,5.7%,i
CC(=O)N1[C@@H]2CC3C4CC=C5C[C@@H](O)CC[C@]5(C)C4CC[C@]3(C)[C@@]21C(C)=O (some centres not stated),4.4%,-8.6%,4.6%,22.4µM*,i
N#C/C(=N\Nc1cc(Cl)cc(Cl)c1)c1nnc2n1CCCCC2,-23.6%,15.8µM*,-22.0%,6.1%,i
CCN1CCN(c2c(/C=C3\SC(=S)N(Cc4ccco4)C3=O)c(C)c(C#N)c(=O)n2C)CC1,-15.9%,?,-1.7%,0.3%,22.4µM*
COC(=O)[C@]12C[C@H](CC(=O)NCc3cccc(C(F)(F)F)c3)C(=O)N(Cc3ccco3)C1=C[C@H](C1CCCC1)O[C@@H]2C,/,/,/,/,4.47µM*
O=C(OCc1nnnn1-c1ccccc1)C1(c2ccccc2)CCC1,/,7.7%,/,/,/
FC(F)Sc1ccc(NC(=S)NCC2CCCCC2)cc1,?,15.8µM*,22.7%,-6.4%,i
CC1=C(C(=O)OCc2ccc3c(c2)OCO3)C(c2ccc(Cl)cc2Cl)CC(=O)N1 (configuration not stated),/,-13.3%,/,/,/
Fc1ccc(CCNC(=S)Nc2ccc(Oc3ccccc3)cc2)cc1,/,22.4µM*,/,/,/
CCOc1ccc(NC(=O)Cc2ccccc2)c2cccnc12,/,-1.4%,/,/,/
Cc1cccc([C@@H]2[C@@H]3C(=O)N(Cc4ccccc4)C(=O)[C@@H]3[C@]3(C)C(=O)N(c4cccc(F)c4)C(=O)N23)c1,28.2µM*,?,/,-2.7%,i
Cc1cc(C)c(C)c(S(=O)(=O)NCCC(=O)Nc2nccs2)c1C,/,-0.4%,/,/,/
O=C(OCN1C(=O)c2ccccc2C1=O)c1cc(S(=O)(=O)N2CCOCC2)ccc1F,-0.7%,-21.3%,3.16µM*,-2.4%,i
O=[N+]([O-])c1ccc(N=Nc2ccc(O)cc2O)cc1,?,?,-3.3%[15.4 µM],-3.8%,i
O=C(COC(=O)c1cc2ccccc2oc1=O)NC1CCCCCC1,/,1.8%,/,/,/
O=C(CSc1ccc2nnc(-c3ccncc3)n2n1)Nc1ccc2c(c1)OCO2,0.3%,-14.0%,15.8µM*,0.5%,i
CC[C@@H](C)[C@H]1O[C@]2(CC[C@H]1C)C[C@@H]1C[C@@H](CC=C(C)[C@@H](O[C@H]3C[C@H](OC)[C@@H](O[C@H]4C[C@H](OC)[C@@H](O)[C@H](C)O4)[C@H](C)O3)[C@@H](C)C=CC=C3CO[C@@H]4[C@H](O)C(C)=C[C@@H](C(=O)O1)[C@]34O)O2,/,/,/,2.31µM*,/
Cc1ccc(NC(=S)/N=C(\N)Nc2nc(C)c3cc(C)ccc3n2)c(C)c1,3.0%,?,-0.2%,-19.3%,/
Cc1ccc(NC2c3ncccc3C(=O)N2c2ccccc2C)cc1C (configuration not stated),-0.9%,10µM*,-10.7%,-1.4%,/
Clc1cccc(Cc2c(-c3ccco3)nc3c4ccccc4ccn23)c1,/,10µM*,/,/,i
NC(=S)N/N=C/c1ccc(-c2ccc([N+](=O)[O-])cc2)o1,-7.4%,31.6µM*,-1.4%,-2.8%,i
SMILES,gsp antag,12-LOX inh,gsp agonist,Mito fusion yeast,FUS suppressor
Cc1cccc(NC(=O)CN2CCN(C(=O)c3ccc(-c4nc5ccccc5s4)o3)CC2)c1C,?,-15.3%,-12.5%[15.4 µM],0.3%,i
CC(C)(C)OC(=O)C[C@@H]1C/C=C\C[C@@H](CC(=O)N(CCO)Cc2ccccc2)C(=O)N[C@H](Cc2c[nH]c3ccccc23)COC1=O,-8.0%,-0.1%,/,/,?
Cc1cccc(-c2nnc(SCC(=O)Nc3cc(F)ccc3C)n2N)c1,/,-0.2%,/,/,/
NC(=S)N/N=C/c1ccc(C(F)(F)F)cc1,11.1%,?,11.4%,-2.5%,/
O=C(CSC1=NCCS1)Nc1ccc(F)cc1,8.91µM*,2.8%,1.1%,0.5%,i
CCCCC(=O)NC(=S)Nc1ccc(Cl)c(C(=O)O)c1,/,?,10.3%[15.4 µM],-1.6%,i
S=C(Nc1ccc(Oc2ccccc2)cc1)NC1CCCC1,8.0%,?,-33.6%,?,i
